Screens: PubChem BioAssay, The Scripps Research Institute Molecular Screening Center
Most compounds without a hit are left out; they make up all but 4.5% or so of the library.
DAX1 inh-1: inhibits human nuclear receptor DAX1; HEK293 Gal4-DAX1 luciferase reporter, luminescence; actives 0.99% (n = 340,000); inhibition, % at 6.75 µM;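 active = inhibition above the mean over all tested compounds plus 3 SD, cut at about 4.2% in these data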;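 also: 0% = DAX1-transfected cells with DMSO and 100% = empty-vector control cells with DMSO; inhibition shows as a rise in luminescence from relieved DAX1 repression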
Target sequence (P51843 207-470 limits assumed): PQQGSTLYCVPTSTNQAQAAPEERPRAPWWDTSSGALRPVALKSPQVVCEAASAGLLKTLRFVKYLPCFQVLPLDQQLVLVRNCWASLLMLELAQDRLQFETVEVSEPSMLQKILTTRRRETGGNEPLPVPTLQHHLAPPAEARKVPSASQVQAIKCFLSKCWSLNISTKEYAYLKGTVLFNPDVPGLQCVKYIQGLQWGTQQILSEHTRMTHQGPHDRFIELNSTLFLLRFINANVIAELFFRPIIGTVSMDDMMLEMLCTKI
ssDAF12 agonist: activators of S. stercoralis DAF-12 nuclear receptor; activation, % at 6.8 µM; AID 652126; actives 1% (n = 370,000); HEK293 ssDAF-12/GRIP1 lit1-tk-luc reporter, luminescence; % of 3 µM dafachronic acid response;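 active = activation above the mean over all tested compounds plus 3 SD, cut at about 0.9% in these data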;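 also: 0% = DMSO-only wells and 100% = 3 µM delta7-dafachronic acid wells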
DAX1 inh-2: blocks DAX1 repression of SF-1 activated StAR promoter; HEK293T StAR-luciferase reporter, SF-1/DAX-1 repression relief; inhibition, % at 6.8 µM; actives 1.1% (n = 370,000); AID 652010;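 active = inhibition above the mean over all tested compounds plus 3 SD, cut at about 3.6% in these data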;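 also: 0% = DAX-1 cells with DMSO and 100% = cells lacking DAX-1 with DMSO; higher inhibition means more luminescence from relief of DAX-1 repression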
hgDAF12 agonist: activates the H. glycines DAF-12 receptor ligand-binding domain; HEK293 GAL4-hgDAF12 UAS-luciferase reporter, agonist luminescence; normalized to butyrate control; activation, % at 6.8 µM; actives 1.8% (n = 370,000);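 active = activation above a cutoff set at the mean of all screened compounds plus 3 SD, cut at about 10% in these data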;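 also: 0% = DMSO wells and 100% = sodium butyrate wells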
hcDAF12 agonist: H. contortus DAF-12 activation, primary screen. activation, % at 6.8 µM. actives 1.4% (n = 370,000). HEK293 hcDAF-12 lit1-tk-luc reporter, luminescence; 0% DMSO, 100% Δ7-dafachronic acid;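 active = activation above the mean of all tested compounds plus 3 SD, cut at about 5.5% in these data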;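 also: 100% = response to 3 µM Δ7-dafachronic acid high control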
FXN GAA850 act: frataxin GAA850 promoter activation; HEK293 lucGAA850 FXN promoter luciferase reporter, 24 h; percent of 10 µM SAHA response; activation, % at 6 µM; actives 0.56% (n = 360,000); AID 540364;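 active = activation above the average of all compounds screened plus 3 SD, cutoff fixed separately per campaign, cut at about 7.5% in these data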;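 also: 0% = DMSO wells and 100% = 10 µM SAHA wells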
* marks the source's active call; other numbers are inactive results.

How did O=C(NNC(=O)C1CC2CCC1C2)c1sc2ccccc2c1Cl (stereo unspecified) do in these assays?
DAX1 inh-1: 0.9; ssDAF12 agonist: 0.3; DAX1 inh-2: 1.5; hgDAF12 agonist: 12.9*; hcDAF12 agonist: 2.4; FXN GAA850 act: 4.7

Results for CCCC[C@H]1C2CC(OC(=O)Nc3cc(C)cc(C)c3)C(C2)[C@H]2CCCCN21 (stereo partly specified) ?
ssDAF12 agonist: -1.5; DAX1 inh-2: -0.3; hgDAF12 agonist: 6.8; hcDAF12 agonist: -1.6

What do the screens show for `O=C1NC(=Nc2ccccc2)S/C1=C/c1cccnc1`?
DAX1 inh-1: -0.5; ssDAF12 agonist: -1.3; DAX1 inh-2: 1.1; hgDAF12 agonist: 3.4; hcDAF12 agonist: -0.3; FXN GAA850 act: -1.0

Results for COc1ccc(/C=C2/C(=O)N(c3nc4ccccc4s3)N=C2CSc2ccc(Cl)cc2)cc1 ?
DAX1 inh-1: 0.5; ssDAF12 agonist: 0.7; DAX1 inh-2: 0.6; hgDAF12 agonist: 4.4; hcDAF12 agonist: 5.6*; FXN GAA850 act: 4.1

What do the screens show for `CCOC(=O)CSc1nc2ccccc2c(=O)n1NC(=O)c1ccccc1`?
DAX1 inh-1: 0.1; ssDAF12 agonist: 1.1*; DAX1 inh-2: 3.9*; hgDAF12 agonist: 11.4*; hcDAF12 agonist: 3.5; FXN GAA850 act: 4.2

How did COc1cccc(NS(=O)(=O)NC(=O)c2c[nH]c3ccccc23)c1 do in these assays?
DAX1 inh-1: 0.1; ssDAF12 agonist: -1.1; DAX1 inh-2: -0.1; hgDAF12 agonist: 1.1; hcDAF12 agonist: 0.5; FXN GAA850 act: -0.6

Results for Cc1cccc(NC(=O)c2cc3ccccc3c(=O)o2)n1 ?
DAX1 inh-1: 6.5*; ssDAF12 agonist: -0.4; DAX1 inh-2: 2.1; hgDAF12 agonist: 10.1; hcDAF12 agonist: 2.2; FXN GAA850 act: 5.8

Results for O=C(CCc1ccccc1)N[C@H]1[C@H](OCc2ccccc2)CCC[C@@]12C(=O)N(Cc1ccccc1)c1ccc(-c3ccccn3)cc12 ?
ssDAF12 agonist: -1.4; DAX1 inh-2: -0.7; hgDAF12 agonist: -0.4; hcDAF12 agonist: -0.4

What do the screens show for `C=CCN(C)CC#Cc1ccccc1C`?
ssDAF12 agonist: -0.9; DAX1 inh-2: 0.0; hgDAF12 agonist: 1.9; hcDAF12 agonist: -2.1

What do the screens show for `CC(C)CSc1nnc(-c2ccco2)n1C`?
ssDAF12 agonist: -0.5; DAX1 inh-2: -0.6; hgDAF12 agonist: 7.8; hcDAF12 agonist: 1.1

How did COc1ccccc1NC(=O)c1ccc(NC(=O)COC(=O)CC(NC(=O)c2ccccc2Cl)c2ccccc2)cc1 (stereo unspecified) do in these assays?
DAX1 inh-1: 0.2; ssDAF12 agonist: -2.3; DAX1 inh-2: 0.1; hgDAF12 agonist: -0.6; hcDAF12 agonist: -1.7; FXN GAA850 act: -2.0

What do the screens show for `CCc1nc2ccc(C(=O)Nc3ccc(OC)c(OC)c3)cn2c1N(CC)Cc1ccc(OC)c(OC)c1`?
ssDAF12 agonist: -1.9; DAX1 inh-2: -0.5; hgDAF12 agonist: -1.0; hcDAF12 agonist: -1.5; FXN GAA850 act: 1.6

Results for CCOC(=O)[C@@]12CN(C(=O)OC(C)(C)C)CC=C1N(Cc1ccc(OC)cc1)C(=O)[C@H]2CC(=O)NCCCOC ?
ssDAF12 agonist: -1.1; DAX1 inh-2: -0.8; hgDAF12 agonist: -2.5; hcDAF12 agonist: -2.4

How did C[C@@H]1CN(c2ccc(N3CCN(C(=O)OC(C)(C)C)C[C@H]3C)cc2C#N)CCN1Cc1ccccc1 do in these assays?
ssDAF12 agonist: -0.8; DAX1 inh-2: -0.9; hgDAF12 agonist: 3.0; hcDAF12 agonist: -1.8

How did Cc1cccc(-n2ncc3c(NCc4ccccc4)ncnc32)c1 do in these assays?
DAX1 inh-1: -0.6; ssDAF12 agonist: -0.1; DAX1 inh-2: -2.5; hgDAF12 agonist: 11.7*; hcDAF12 agonist: 0.2; FXN GAA850 act: -3.2

How did COc1ccc(C(c2c[nH]c3ccccc23)c2c[nH]c3ccccc23)cc1O do in these assays?
DAX1 inh-1: 2.6; ssDAF12 agonist: 2.8*; DAX1 inh-2: -1.1; hgDAF12 agonist: 5.0; hcDAF12 agonist: 5.0; FXN GAA850 act: 2.5

What do the screens show for `C=c1[nH]cc(C(C)c2c(C)n(C)c3ccccc23)/c1=C/C` (stereo unspecified)?
ssDAF12 agonist: 0.5; DAX1 inh-2: -0.2; hgDAF12 agonist: 4.9; hcDAF12 agonist: 6.0*

How did CN(C)S(=O)(=O)N1CCCC(C(=O)c2ccc(-c3ccccc3)cc2)C1 (stereo unspecified) do in these assays?
DAX1 inh-1: 4.3*; ssDAF12 agonist: -1.6; DAX1 inh-2: 0.3; hgDAF12 agonist: -1.1; hcDAF12 agonist: -0.4; FXN GAA850 act: 0.9

Results for CCOc1ccc2nc(NC(=O)NC3CCCCC3)sc2c1 ?
DAX1 inh-1: -0.2; ssDAF12 agonist: -0.7; DAX1 inh-2: 0.2; hgDAF12 agonist: -0.6; hcDAF12 agonist: -0.1; FXN GAA850 act: 0.6

What do the screens show for `O=C(Nc1nccs1)c1cccc(N2C(=O)C3C4C=CC(C4)C3C2=O)c1` (stereo unspecified)?
DAX1 inh-1: -1.3; ssDAF12 agonist: -1.4; DAX1 inh-2: 0.0; hgDAF12 agonist: 0.1; hcDAF12 agonist: -0.7; FXN GAA850 act: 0.7

Results for CCCN1C(=O)c2n[nH]c(C)c2C1c1ccc(Br)cc1 (stereo unspecified) ?
ssDAF12 agonist: -1.4; DAX1 inh-2: 0.2; hgDAF12 agonist: -3.7; hcDAF12 agonist: 0.7

Results for CC(=O)c1cc2c(cc1N/C(=N/S(=O)(=O)c1ccccc1)c1ccc(Cl)cc1)OCO2 ?
DAX1 inh-1: 0.3; ssDAF12 agonist: 1.6*; DAX1 inh-2: -0.4; hgDAF12 agonist: 0.8; hcDAF12 agonist: 4.2; FXN GAA850 act: 3.3

What do the screens show for `O=C(N=C1N(Cc2ccccc2)C[C@]2(C=C3CCCCC3n3c(=O)n(-c4ccccc4)c(=O)n32)N1C(=O)OCc1ccccc1)c1ccccc1` (stereo partly specified)?
ssDAF12 agonist: -0.9; DAX1 inh-2: 0.6; hgDAF12 agonist: -0.2; hcDAF12 agonist: -2.0

Results for COc1ccc(C=Nn2c(-c3ccc(F)cc3)n[nH]c2=S)cc1OCc1ccccc1 ?
ssDAF12 agonist: -2.0; DAX1 inh-2: -0.4; hgDAF12 agonist: 1.9; hcDAF12 agonist: -0.2

Results for Nc1ccccc1C(=O)NNc1c2ccccc2nc2ccccc12 ?
DAX1 inh-1: 2.2; ssDAF12 agonist: -0.4; DAX1 inh-2: 0.1; hgDAF12 agonist: 6.2; hcDAF12 agonist: 6.4*; FXN GAA850 act: 5.1

What do the screens show for `COc1cccc(NC(=S)NC(=O)c2cncc(Br)c2)c1`?
DAX1 inh-1: 4.5*; ssDAF12 agonist: -0.8; DAX1 inh-2: -0.1; hgDAF12 agonist: 3.9; hcDAF12 agonist: 1.2; FXN GAA850 act: 3.0

Results for O=C(O)c1ccc(N=NN2CCCCCC2)cc1 ?
DAX1 inh-1: 1.7; ssDAF12 agonist: 0.2; DAX1 inh-2: 3.2; hgDAF12 agonist: 10.6*; hcDAF12 agonist: 4.2; FXN GAA850 act: 4.9
